Screens deposited in PubChem BioAssay by The Scripps Research Institute Molecular Screening Center.
Compounds with a hit are over-represented: about 2.3% of the library has one in this group of screens.
CHRM1 PAM: positive allosteric modulators of human M1 muscarinic receptor | activation, % at 3 µM | 360,000 tested, 0.088% active | AID 588819 | CHO-K1 hM1, Fluo-8 calcium fluorescence, ACh EC20; 0% = ACh EC20, 100% = maximal ACh; in the data active means activation above about 19%, passing the limit was not always enough
Target sequence (P11229 whole entry, looked up): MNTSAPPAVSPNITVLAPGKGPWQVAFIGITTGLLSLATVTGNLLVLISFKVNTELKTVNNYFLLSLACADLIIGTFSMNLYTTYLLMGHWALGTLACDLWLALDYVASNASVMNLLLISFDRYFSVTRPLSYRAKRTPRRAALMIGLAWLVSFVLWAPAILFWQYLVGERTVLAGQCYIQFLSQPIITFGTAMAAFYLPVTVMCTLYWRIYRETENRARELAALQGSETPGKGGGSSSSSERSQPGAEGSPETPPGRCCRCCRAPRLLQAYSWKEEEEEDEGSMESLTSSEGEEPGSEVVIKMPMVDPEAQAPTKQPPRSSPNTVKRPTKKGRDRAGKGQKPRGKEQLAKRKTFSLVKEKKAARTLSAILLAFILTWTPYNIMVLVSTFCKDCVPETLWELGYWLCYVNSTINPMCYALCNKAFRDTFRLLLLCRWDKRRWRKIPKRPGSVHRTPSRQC
CHO-K1 Ca antag: counter-screen for M1 antagonists: effect in parental CHO-K1 cells | inhibition, % at 3 µM | ATP-induced calcium, Fluo-8 fluorescence | AID 602250 | 360,000 tested, 0.6% active;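 active means inhibition above a per-plate cutoff, the plate's mean sample inhibition plus 3 SD, cut at about 24% in these data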
M1 antag: blocks human M1 muscarinic receptor; P11229; CHO-K1 hM1, Fluo-8 calcium fluorescence, ACh EC80 antagonist; inhibition, % at 3 µM; 360,000 tested, 1.3% active; AID 588852;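 active means percent inhibition above its own plate's cutoff, namely the mean of that plate's compound wells plus 3 SD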;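 further: peak over basal fluorescence ratio during 140 s after agonist addition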
CHO-K1 Ca PAM: counter-screen for M1 PAMs: effect in parental CHO-K1 cells. 360,000 tested, 0.02% active. activation, % at 3 µM. AID 602247. ATP EC20, Fluo-8 calcium fluorescence; 0% at ATP EC20, 100% at ATP max;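 active means activation above the run cutoff, the mean activation of all test compounds plus 3 SD, cut at about 40% in these data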;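 further: peak over basal fluorescence ratio in a 140 s read after ATP addition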
M1 ag: agonists of human M1 muscarinic receptor | P11229 | CHO-K1 hM1, Fluo-8 calcium fluorescence, agonist mode; 0% DMSO, 100% acetylcholine EC100 | activation, % at 3 µM | 360,000 tested, 0.33% active | AID 588814;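 active means activation above the run's mean compound activation plus 3 SD, cut at about 16% in these data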;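 further: peak over basal fluorescence ratio within a 140 s kinetic read after compound addition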
M1 ag parental: M1 agonist counterscreen hit in parental CHO-K1 cells. activation, % at 3 µM. Fluo-8 calcium fluorescence; scaled to maximal ATP response, vehicle zero. 360,000 tested, 0.48% active; in the data active means activation above about 15%;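 further: untransfected CHO-K1 host cells lacking M1 receptor as counterscreen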
A number is an active result; - = inactive; ! = repeats disagree.

SMILES	CHRM1 PAM	CHO-K1 Ca antag	M1 antag	CHO-K1 Ca PAM	M1 ag	M1 ag parental
Cc1sc2ncnc(N3CCC(C(=O)NNC(=O)COc4ccccc4Cl)CC3)c2c1C	-	-	32.0	-	-	-
CN(C)S(=O)(=O)c1cccc(CSCc2cccc(S(=O)(=O)N(C)C)c2)c1	-	50	38	-	-	18
COc1ccccc1C(=O)NC(=O)COC(=O)c1cc[n+]([O-])cc1	-	-	-	-	-	-
Cc1nc2c(nnn2Cc2ccccc2Cl)c(=O)[nH]1	-	-	-	-	-	-
CCOc1cc(/C=C(/C#N)c2nc3ccccc3[nH]2)ccc1OCc1ccc(C(=O)O)o1	-	-	-	-	-	-
CCOc1cc(/C=C(/C#N)c2ccc(F)cc2)ccc1OCc1ccc(C(=O)O)o1	23	-	-	-	-	-
CN(C)S(=O)(=O)c1ccc(Cl)c(NC(=O)COC(=O)/C=C/c2ccco2)c1	-	-	-	-	-	-
CCOC(=O)C1CCCN(CCC(=O)Nc2ccc(C)c(C)c2)C1 (stereo not given)	-	-	-	-	-	-
CC1(NC(=O)/C=C/c2nc3ccccc3s2)CCS(=O)(=O)C1 (stereo not given)	-	-	-	-	-	-
COc1ccccc1CNC(=O)C1CCCC1	-	-	-	-	-	-
CCOC(=O)C1CCCN(Cc2nc3ccc([N+](=O)[O-])cc3c(=O)n2-c2ccc(OC)cc2OC)C1 (stereo not given)	-	-	51	-	54	-
CC(C)=N/N=C(\c1cccc([N+](=O)[O-])c1)C12CN3CN(CN(C3)C1)C2	-	-	62	-	-	-
O=C1/C(=C/c2ccc(N3CCCC3)cc2)NC(=S)N1C1CC1	-	45	35	-	34	56
COc1ccccc1/C=C/CN1CCCC(CCC(=O)NCc2ccc(F)c(F)c2)C1 (stereo not given)	-	-	-	-	-	-
Cc1ccc(S(=O)(=O)NCC(=O)Nc2cccnc2)cc1C	-	-	-	-	-	-
C#Cc1ccc(CN2CCC(Oc3ccc(C(=O)NCc4ccccn4)cc3)CC2)cc1	-	-	78	-	-	-
COC(=O)c1cccc(NC(=O)Nc2ccc(Cl)cc2Cl)c1	-	28	-	-	-	-
O=C(NCC(c1ccco1)N1CCCCC1)c1ccc(NS(=O)(=O)c2ccc(F)cc2)cc1 (stereo not given)	-	-	-	-	-	-
CN(C)CC(O)COC(c1ccccc1)c1ccccc1 (stereo not given)	-	-	39	-	-	-
CCN(CC)S(=O)(=O)c1cccc(NC(=O)CNc2cccc(S(=O)(=O)N3CCCC3)c2)c1	-	31.9	41.6	-	-	-
S=C(NCc1ccc(Cl)cc1)Nc1ccccc1	-	-	-	-	-	-
CN1CCC(N2CCN(C3CN(CCc4ccccc4)S(=O)(=O)C3)CC2)CC1 (stereo not given)	-	-	-	-	-	-
O=C(NCc1ccccc1)c1ccc(C2SCC(=O)N2Cc2ccccc2)cc1 (stereo not given)	-	-	58.6	-	-	-
Cc1ccc(F)cc1C(=O)N1CCCC(c2cc(C(=O)NCc3ccc(F)cc3)no2)C1 (stereo not given)	-	-	-	-	-	-
Cc1cccc(C)c1NC(=O)CN1CCN(C(=O)CN2C(=O)NC3(CCCCC3C)C2=O)CC1 (stereo not given)	28.5	-	-	-	-	-
SMILES	CHRM1 PAM	CHO-K1 Ca antag	M1 antag	CHO-K1 Ca PAM	M1 ag	M1 ag parental
Cc1ccccc1Oc1ccc2c(c1)[C@@H]1C[C@H](N(C)C(=O)c3ccc(C#N)cc3)[C@H]([C@H](C)O)C(=O)N1CC2	-	-	-	-	-	-
O=C(NCc1ccc(F)cc1)Nc1ccc(Cl)cc1	-	-	-	-	-	-
COc1ccc(C2c3[nH]c4ccccc4c3CCN2C(=O)c2cc3ncccn3n2)c(F)c1 (stereo not given)	-	26	-	-	-	-
CCOC(=O)C1CCCN(C(=O)Cc2ccc(OC)c(OC)c2)C1 (stereo not given)	-	-	-	-	-	-
Cc1cc(=O)[nH]c(SCC(=O)N2CCN(C(c3ccccc3)c3ccccc3)CC2)n1	-	-	52	-	-	-
COc1ccccc1N(CCC#N)C(=S)Nc1ccc(S(=O)(=O)N2CCOCC2)cc1	-	-	-	-	-	-
COc1ccc(OC)c(S(=O)(=O)NC2CC(=O)N(c3ccc(C)c(C)c3)C2)c1 (stereo not given)	-	-	-	-	-	-
CCN(CC)CCOC(=O)C1(c2ccc(OC)c(OC)c2)CCCC1	-	-	77.4	-	-	-
CCOc1ccc(NCc2cccn2-c2nnc(N3CCC(C(=O)NCCCN4CC(C)CC(C)C4)CC3)s2)cc1 (stereo not given)	-	-	98	-	-	-
CCOc1ccc(CCNC(=O)COC(=O)c2cccc(N(C)C)c2)cc1OCC	-	-	-	-	-	-
FC(F)Sc1ccc(NC(=S)NCC2CCCCC2)cc1	-	-	31	-	-	-
CCOC(=O)C1CCCN(C2CC(=O)N(c3ccc(C)cc3)C2=O)C1 (stereo not given)	-	-	-	-	20.1	-
CCOC(=O)N1CCC(NCCNC(=O)c2cccs2)CC1	-	-	-	-	31.4	-
CC1(c2ccc([N+](=O)[O-])cc2)Nc2ccccc2S1 (stereo not given)	-	-	-	-	-	15
CC(NC(=O)c1cccc(S(=O)(=O)N2CCc3ccccc32)c1)c1ccco1 (stereo not given)	-	-	-	-	-	-
CCN(CC)c1ccc(C2C(C(=O)OCCOC)=C(C)NC3=C2C(=O)CCC3)cc1 (stereo not given)	-	-	-	-	-	-
CCN(CC)CC(O)CNc1ccnc2c(Cl)ccc(Cl)c12 (stereo not given)	-	-	-	-	-	-
Cc1sc2ccccc2[n+]1CC(=O)c1ccccc1	-	-	-	-	-	-
Cc1cc(=O)c2c(N(C)C)cccc2[nH]1	-	-	-	-	-	-
CCOC(=O)CSc1nc2c(sc(=S)n2-c2ccccc2OC)c(=O)n1Cc1ccco1	-	28.5	-	-	-	-
O=C(O)CCCn1cc(NC(=O)c2c(F)cccc2F)cn1	-	-	-	-	-	16
c1ccc(COc2ccc(CN3CCN(c4ccccn4)CC3)cc2)cc1	-	-	32	-	-	-
CC(=O)Oc1ccc(C(=O)Nc2ccc(S(=O)(=O)NCC3CCCO3)cc2)cc1 (stereo not given)	-	-	-	-	-	-
O=C(COC(=O)c1cc(S(=O)(=O)N2CCCC2)ccc1O)Nc1ccc(SC(F)F)cc1	-	-	-	-	-	15
CC(C)N(CC#CCC(O)(c1ccccc1)c1ccccc1)C(C)C	-	-	38.9	-	-	-
COCCCNC1=C(C#N)C(=O)NC(c2cccs2)S1 (stereo not given)	-	-	-	-	-	-
